From PubChem BioAssay AID651871 (Sanford-Burnham Center for Chemical Genomics, 2012) come the findings set out here.

In this experiment the test system is HL-1. The experiment in a line: cardiomyocyte survival under oxidative or metabolic stress – cell-based, panel, H9c2 and HL-1, ATP luminescence, set 2, SAR follow-up (AID 651871).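 Also: cells exposed to stressor for 2 h before ATP readout; reference of the scale not given here.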 The settings on record: H9c2/HL-1 cardiomyocytes, 2-deoxyglucose stress, with 2-deoxyglucose, run 4, at 19.8 µM (top of the series).

In the case of `COc1ccc2c(c1OC)C(=O)N1c3ccccc3C(=O)N(Cc3cccc(Cl)c3Cl)C21` (stereo unspecified), the activity (protection/inhibition) was 48.1%.
